# Reference: the supplement of paper PMC10646978
# ± gives the standard deviation.
# How the values were obtained:
# Conditions in all cases: modulator concentration 10 µM
# [1] = test system: RAW-Dual (murine macrophage reporter line); assay: NF-kB reporter (SEAP) activity fold change vs agonist alone; higher = enhanced NF-kB activity
# Procedure, shortened: (§1)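 RAW-Dual murine macrophage reporter cells were plated at 50 000 per well in 384-well plates, pin-transferred compound to 10 μM final, and pre-incubated for 1 hour at 37 °C before a PRR agonist was added and the cells incubated overnight. NF-κB activity was read from supernatant SEAP with QUANTI-Blue at 620 nm absorbance, and IRF activity from Lucia luciferase with QUANTI-Luc by luminescence. Each signal was expressed as fold change by dividing by the mean agonist-only control on the same plate. Two replicate plates were averaged, with errors obtained by propagation.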
# [2] = test system: RAW-Dual (murine macrophage reporter line); assay: IRF reporter (Lucia luciferase) activity fold change vs agonist alone; higher = enhanced IRF activity
# Procedure, shortened: as §1
# [3] = test system: RAW-Dual (murine macrophage reporter line); assay: viability score (confluency relative to resting cells, overnight) (fraction); higher = more viable, active = viable (0.7 or more)
# Procedure, shortened: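 RAW-Dual macrophages in 384-well plates were incubated overnight with compound, final concentration 10 μM. Confluency images from IncuCyte were processed in IncuCyte software into two masks covering all imaged wells. The viability score is each well's confluency relative to resting cells, and a compound met the cutoff when both masks exceeded 70% of resting cells.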
# [4] = agonist: CpG ODN 1826 0.5 ug/mL
Structure (SMILES),"NF-kB reporter [1, 4]",NF-kB reporter ([1]; agonist: LPS 0.1 ug/mL),NF-kB reporter ([1]; agonist: MPLA […]),IRF reporter ([2]; agonist: 3'3'-cGAMP 10 ug/mL),IRF reporter ([2]; agonist: LPS 0.1 ug/mL),IRF reporter ([2]; agonist: MPLA […]),viability score [3]
COc1cc(C=NNC(=O)c2ccc(OC)c(OC)c2)ccc1O,0.788 ± 0.32,0.838 ± 0.098,0.831 ± 0.066,0.83 ± 0.022,0.938 ± 0.15,1.15 ± 0.15,0.996 (active)
COc1ccc(C(=O)NCCOc2cc(C)cc(C)c2)cc1OC,1.48 ± 0.12,1 ± 0.056,0.827 ± 0.062,1.02 ± 0.045,1.42 ± 0.19,1.03 ± 0.21,1.01 (active)
CC[C@H](C)C(=O)O[C@H]1C[C@@H](C)C=C2C=C[C@H](C)[C@H](CC[C@@H]3C[C@@H](O)CC(=O)O3)[C@H]21,2.37 ± 0.12,1.5 ± 0.12,1.77 ± 0.078,0.639 ± 0.058,0.795 ± 0.055,0.776 ± 0.17,0.238 (inactive)
C=C1CCC2C(C)(CO)C(O)CCC2(C)C1CC=C1C(=O)OCC1O (configuration not stated),0.462 ± 0.11,0.496 ± 0.025,0.755 ± 0.11,0.188 ± 0.0064,2.13 ± 0.35,1.51 ± 0.18,0.839 (active)
COc1ccc(C(=O)ON=C(N)c2ccc(OC)c(OC)c2)cc1OC,0.825 ± 0.096,0.878 ± 0.09,0.971 ± 0.086,0.933 ± 0.078,1.1 ± 0.07,1.13 ± 0.11,1.01 (active)
O=C1C(CCS(=O)c2ccccc2)C(=O)N(c2ccccc2)N1c1ccccc1 (configuration not stated),0.833 ± 0.042,0.955 ± 0.076,0.954 ± 0.056,1.01 ± 0.068,1.22 ± 0.2,1.31 ± 0.44,1.02 (active)
Nc1ncn([C@H]2C[C@H](O)[C@@H](CO)O2)c(=O)n1,1.3 ± 0.11,0.995 ± 0.054,1.15 ± 0.061,1.84 ± 0.32,1.09 ± 0.048,1.39 ± 0.27,0.963 (active)
Cc1c(Cl)cccc1NC(=O)C(Cl)=Cc1ccccc1,0.757 ± 0.082,0.929 ± 0.11,1.07 ± 0.095,0.799 ± 0.04,1.13 ± 0.068,1.25 ± 0.11,1.01 (active)
O=C(CCc1ccc(F)c(Cl)c1)NCCn1nccn1,1.06 ± 0.052,1.06 ± 0.11,0.972 ± 0.056,1 ± 0.068,1.21 ± 0.076,1.06 ± 0.087,0.992 (active)
COc1ccc(Cl)cc1C(=O)N1CCC(S(=O)(=O)c2nncn2C)CC1,0.944 ± 0.051,1.04 ± 0.11,0.858 ± 0.038,1 ± 0.052,1.19 ± 0.085,1.11 ± 0.29,0.994 (active)
O=C(NCCn1nc(-c2ccccn2)c2c1CCCC2)c1c(F)cccc1Cl,1.12 ± 0.062,1.19 ± 0.12,0.921 ± 0.043,0.975 ± 0.049,1.1 ± 0.068,1.2 ± 0.26,1 (active)
Cc1oncc1C(=O)NCc1cc(C2CC2)n(C)n1,0.927 ± 0.087,0.954 ± 0.12,0.975 ± 0.065,0.946 ± 0.04,0.982 ± 0.072,0.921 ± 0.24,0.997 (active)
O=C(O)c1cc(O)c2ccccc2n1,1.23 ± 0.3,1.13 ± 0.11,1 ± 0.064,1.01 ± 0.057,1.21 ± 0.14,1.38 ± 0.14,0.991 (active)
CNC(=O)c1ccccc1Sc1ccc2c(/C=C/c3ccccn3)n[nH]c2c1,0.626 ± 0.11,0.729 ± 0.25,0.813 ± 0.061,0.0229 ± 0.0024,0.485 ± 0.12,0.259 ± 0.048,0.897 (active)
COc1ccccc1OCCOCCOc1cccc(Br)c1,0.883 ± 0.14,1.05 ± 0.12,0.945 ± 0.087,1.05 ± 0.044,1.27 ± 0.29,1.36 ± 0.24,0.802 (active)
COCCCOc1ccnc(CS(=O)c2nc3ccccc3[nH]2)c1C (configuration not stated),1.24 ± 0.3,1.07 ± 0.098,1.11 ± 0.11,0.839 ± 0.029,1.22 ± 0.13,1.28 ± 0.23,0.98 (active)
O=C(NCC1CCN(C(=O)c2ccncc2)CC1)c1ccc(Oc2ccccc2)cc1,0.988 ± 0.058,0.954 ± 0.096,0.893 ± 0.026,0.873 ± 0.066,0.882 ± 0.057,0.932 ± 0.12,0.997 (active)
Cc1ccc(C(CNC(=O)NC2CCCC2)OCCO)cc1 (configuration not stated),0.622 ± 0.072,1.08 ± 0.1,0.808 ± 0.047,0.944 ± 0.075,1.07 ± 0.1,1.1 ± 0.27,1.01 (active)
CC(C)C(=O)N1CCCc2ccc(NC(=O)COc3ccc4ccccc4c3)cc21,0.867 ± 0.07,1.44 ± 0.12,1.31 ± 0.071,0.771 ± 0.075,1.26 ± 0.092,1.54 ± 0.12,0.995 (active)
Cc1ccc(-n2c(=O)c3c4c(sc3n3c(S)nnc23)CCCC4)cc1,0.968 ± 0.063,1.07 ± 0.069,0.923 ± 0.1,0.959 ± 0.035,1.41 ± 0.21,1.15 ± 0.1,0.993 (active)
CCCCCCC=CCCCCCCCc1cccc(O)c1C(=O)O,0.897 ± 0.067,0.987 ± 0.069,0.96 ± 0.029,0.774 ± 0.043,0.991 ± 0.12,1.06 ± 0.14,1 (active)
Cn1c(=O)c2c(ncn2CC2OCCO2)n(C)c1=O,0.89 ± 0.12,0.921 ± 0.067,0.99 ± 0.057,0.919 ± 0.084,0.904 ± 0.11,0.845 ± 0.17,1 (active)
CC(C)(O)C#Cc1ccccn1,0.931 ± 0.052,0.93 ± 0.14,0.909 ± 0.072,0.916 ± 0.05,1.11 ± 0.096,1.08 ± 0.29,1.01 (active)
Nc1ccn(C[C@@H](CO)OCP(=O)(O)O)c(=O)n1,1 ± 0.25,0.97 ± 0.057,0.961 ± 0.064,0.906 ± 0.03,1.3 ± 0.14,1.14 ± 0.16,1.01 (active)
COc1ccc(C(C)NC(=O)CCc2nnc3ccc(-c4ccc(C)c(C)c4)nn23)cc1OC (configuration not stated),1.3 ± 0.23,1.06 ± 0.083,1.4 ± 0.38,0.301 ± 0.14,0.963 ± 0.088,0.623 ± 0.089,1.01 (active)
O=C(NCCN1CCN(c2ccc(Cl)cc2)CC1)c1ccncc1,0.974 ± 0.076,0.99 ± 0.076,1.01 ± 0.027,1.01 ± 0.053,1.02 ± 0.081,0.986 ± 0.097,0.998 (active)
